PubChem BioAssay AID1775 (NMMLSC, 2009)
Values joined by “and” are separate entries in the source; they are usually repeats but may differ in a detail not shown here. Identical values can stand only once. Among all 220,000 compounds or so, about 820 (0.37%) were called active. What follows is part of a selection rich in actives, with near analogues and random picks from the rest. Unmarked numbers belong to inactive results. No stated cut-off is given here; in the data, active means fluorescence above about 47; inactive means the rest.

assay: green autofluorescence of compounds with avidin beads – biophysical, 488/530 nm, flow cytometry, artefact control, profiling panel (AID 1775); details: compound fluorescence 488/530 nm, at 10 µM, hits give high values

| SMILES | fluorescence (KMESF) |
| --- | --- |
| Cc1ccccc1N(C(=O)Cc1cccs1)C(C(=O)NC1CCCCC1)c1cn(C)nc1C (centres undefined) | 12 |
| O=C(Cc1c(F)cccc1Cl)N1CCN(C(=O)c2ccco2)CC1 | 91 (active) |
| CC(C)(C)Nc1c(-c2cccs2)nc2ccccn12 | 9 |
| Cc1ccc(S(=O)(=O)/N=C(/NC(=S)Nc2c(C)n(C)n(-c3ccccc3)c2=O)c2ccccc2)cc1 | 53 (active) |
| CS/C(=C\[N+](=O)[O-])Nc1ccc(C)cc1 | 12 |
| CC(C)(C)NC(=O)NCc1ccco1 | 6 |
| CC(C(=O)NC1CCCC1)N(c1ccc(Oc2ccccc2)cc1)S(C)(=O)=O (centres undefined) | 9 |
| CCC(C)(C)n1nnnc1C(c1cccs1)N1CCN(Cc2ccccc2)CC1 (centres undefined) | 5 |
| COc1ccc(NC(=O)C2C3C=CC(C3)C2C(=O)NCc2ccccn2)c(OC)c1 (centres undefined) | 27 |
| Cc1nc(-c2ccc(Cl)cc2)sc1C1(C)CC(c2ccccc2F)=NO1 (centres undefined) | 7 |
| O=C(CN1C(=O)NC2(CCCCCC2)C1=O)NC1CC1 | 14 |
| O=C(COC(=O)Cn1cnc2ccccc2c1=O)NCC12CC3CC(CC(C3)C1)C2 | 5 |
| CC(=O)NCC(=O)N(Cc1ccco1)C1(C(=O)NC2CCCC2)CCCCC1 | 6 |
| CSc1ccccc1NC(=O)Cc1ccc(Br)cc1 | 12 |
| CCOc1ccc(S(=O)(=O)N/N=C(\C)c2ccc(Cl)c(Cl)c2Cl)cc1 | 7 |
| COC(=O)c1ccc(S(=O)(=O)N(CCO)Cc2ccccc2)n1C | 6 |
| Cc1cc(NC(=O)CSc2nccn2-c2ccc([N+](=O)[O-])cc2)no1 | 25 |
| CCOC(=O)N1CCN(c2cc(C)c([N+](=O)[O-])cc2F)CC1 | 7 |
| Cc1ccc2nc(-c3cccnc3)c(NC3CCCC3)n2c1 | 9 |
| CCOC(=O)c1nc(C)n(-c2ccc(Cl)cc2Cl)n1 | 8 |
| O=C(/C=C/c1ccc(Cl)c([N+](=O)[O-])c1)c1ccc(O)cc1 | 6 |
| Cc1cc(C(=O)NCCc2ccc(Cl)cc2)n(-c2ccccc2)n1 | 6 |
| O=C(NCc1cccs1)c1ccc(Br)o1 | 12 |
| CCOC(=O)c1cc2c(=O)[nH]c(C(Cl)(Cl)Cl)nc2o1 | 5 |
| Cc1ccccc1CS(=O)(=O)CC1(O)CCN(C(=O)c2cccc(C(F)(F)F)c2)CC1 | 88 (active) |

| SMILES | fluorescence (KMESF) |
| --- | --- |
| CCOC(=O)c1sc(/N=C/Nc2nc(C)c(C(=O)OCC)s2)nc1C | 54 (active) |
| Cc1cc(OC(=O)c2ccccc2)c([N+](=O)[O-])c(=O)[nH]1 | 13 |
| Cc1ccc(NC(=O)c2cccnc2C(=O)Nc2ccc(C)cc2)cc1 | 10 |
| CC(C)OCCCNc1nc2c(c(=O)n(Cc3ccccc3F)c(=O)n2C)n1C | 16 |
| CN(C)/C(=N\OC(=O)c1ccccc1)c1nonc1N | 8 |
| O=C(/C=C/Nc1ccccc1)c1cnc(-c2ccccc2)s1 | 49 (active) |
| Cc1ccc(S(=O)(=O)N(C)CC(=O)NC2CCCC2)cc1 | 10 |
| O=C(CSc1ccccc1F)NC1CCS(=O)(=O)C1 (centres undefined) | 9 |
| C/C(=N/Nc1ccc(Cl)cc1)c1cnnc(-c2ccccc2)n1 | 21 |
| COc1cc(/C=C/C(=O)OCC(=O)N2CCOCC2)ccc1OCC#N | 10 |
| Cc1ccc(N/C=C/C(=O)c2ccccc2)cc1C | 14 |
| CC(C)C(=O)Nc1c(O)c2ccccc2[nH]c1=O | 10 |
| Cc1ccnc(NC(=O)CCC(=O)N(CC(=O)NCCc2ccccc2)Cc2cccs2)c1 | 9 |
| CSc1nc2nc(-c3cccc(C(F)(F)F)c3)ccn2n1 | 28 |
| Cc1cccc(N2CCN(Cc3c(C)n(C)n(-c4ccccc4)c3=O)CC2)c1C | 16 |
| COc1ccc(NC(=O)Cn2c(=O)n(Cc3ccco3)c(=O)c3ccccc32)cc1 | 36 |
| O=C(Cc1c[nH]c2ccccc12)OCCOC(=O)Cc1c[nH]c2ccccc12 | 21 |
| Fc1ccccc1C(c1nnnn1Cc1ccc2c(c1)OCO2)N1CCN(Cc2ccccc2)CC1 (centres undefined) | 5 |
| COc1ccc(CCN2C(=O)N(c3ccc(OC)cc3)C(=O)C2CC(=O)Nc2ccc(OC)cc2)cc1 (centres undefined) | 6 |
| CC(=O)NCC(=O)N1CCCC(C(=O)c2ccc3c4c(cccc24)CC3)C1 (centres undefined) | 80 (active) |
| CS/C(=C\C(=O)c1ccco1)Nc1ccccc1Cl | 7 |
| COC(=O)c1c(C(=O)OC)c(-c2cccc(C)c2)n2c1CS(=O)C2 (centres undefined) | 7 |
| N#Cc1ccc(N2Cc3ccccc3/C2=N/C(=O)Nc2ccc(Cl)cc2)cc1 | 15 |
| CCN(CC)C(=O)CC(c1ccc2c(c1)OCO2)c1c(OC)cc(OC)c2c(-c3ccccc3)cc(=O)oc12 (centres undefined) | 8 |
| COc1ccc(Cl)cc1N(CC(=O)N/N=C/c1ccc(OCC(N)=O)cc1)S(C)(=O)=O | 10 |

| SMILES | fluorescence (KMESF) |
| --- | --- |
| CN(C)c1ccc(/C=C/C(=O)c2ccc(C(C)(C)C)cc2)cc1[N+](=O)[O-] | 57 (active) |
| Clc1ccc(C[n+]2cc(-c3ccccc3)n3c2CCC3)cc1 | 7 |
| COc1cc2c(cc1OC)C(c1ccncc1)CC(=O)N2 (centres undefined) | 47 (active) |
| CCOC(=O)/C=C/CN(C(=O)OC(C)(C)C)S(=O)(=O)N1CC=CC1 | 9 |
| O=S(=O)(NCCc1csc(-c2ccccc2)n1)c1cccnc1 | 5 |
| COc1ccccc1NC(=O)CCCc1c[nH]c2ccccc12 | 257 (active) |
| C/C(=N\Nc1cccc(C(=O)O)c1)c1ccc2c(c1)Nc1ccccc1S2 | 11 |
| O=C(O)Cc1csc(-c2cccc(Oc3ccccc3)c2)n1 | 6 and 3 |
| COc1cc(C(=O)NCc2nnc(SCC(=O)Nc3nc4ccc(C)cc4s3)o2)cc(OC)c1OC | 19 |
| CCOC(=O)c1c(/N=C/c2cc(C)ccc2O)sc2c1CCC2 | 14 |
| Cc1ccc(OCC(=O)Nc2nnc(-c3ccco3)s2)cc1 | 8 |
| Nc1c(-c2ccc(F)cc2)cnn1C1CCS(=O)(=O)C1 (centres undefined) | 7 |
| Cc1[nH]nc(SCC(=O)NCC(C)C)c1[N+](=O)[O-] | 6 |
| Cc1cc(C)nc(/N=C2\NC(=O)CC(C(=O)O)N2c2ccc(Cl)cc2Cl)n1 (centres undefined) | 66 (active) |
| CCCCc1nc2c(=O)[nH]c3ccccc3c2o1 | 26 |
| O=C(NC1CC1)c1ccc(-c2ccccc2)cc1 | 11 |
| COC(=O)c1ccccc1OCC(=O)N1CCN(c2ccc(Cl)cc2)CC1 | 189 (active) |
| COc1ccccc1NC(=O)C[n+]1ccccc1 | 10 |
| COC(=O)c1cn(C(=O)c2ccc(Cl)cc2)c2ccccc12 | 4 |
| CC(CCc1ccccc1)NC(=O)c1ccc(Br)o1 (centres undefined) | 8 |
| COc1ccc(-c2nnn(CC(=O)N(CCO)C(C(=O)NC3CCCC3)c3ccc(F)cc3)n2)cc1 (centres undefined) | 12 |
| COc1ccc(CCNC(=O)CN(c2ccccc2)S(C)(=O)=O)cc1 | 9 |
| CSc1ccc(CN2C(=O)NC3(CCCCCC3)C2=O)cc1 | 50 (active) |
| O=C(/C(=N\O)n1cncn1)c1ccc(Br)cc1Br | 5 |
